Bioassay records (PubChem BioAssay)
This is a sample that favours compounds with a hit; in the whole collection about 1.8% have one here.
LAP4 TOR yeast: modulators of LAP4-GFP expression in yeast, primary screen, S. cerevisiae, multiplex flow cytometry, MLPCN library; 3 h; median GFP as percent of DMSO wells; GFP response vs DMSO, % at 10 µM; AID 2023, 2009; actives 0.34% (n = 320,000);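 active = GFP response vs DMSO above a set limit, about the screen mean plus 3 SD, cut at about 150% in these data; inconclusive = under 70 cell events counted for the yeast strain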
RPL19A TOR yeast: RPL19A-GFP expression modulators in yeast, primary screen, cell-based, S. cerevisiae, multiplex flow cytometry, MLPCN. S. cerevisiae RPL19A-GFP strain, 3 h; active compounds read low. percent response vs DMSO, % at 10 µM. actives 0.3% (n = 330,000). AID 2025, 2009;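 active = percent response vs DMSO below 50%; inconclusive = fewer than 70 events counted for the yeast strain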;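 note: median channel GFP fluorescence of the barcoded RPL19A-GFP strain; ratio of sample median GFP to plate DMSO average so 100% = DMSO; lower means less RPL19A-GFP as with rapamycin TOR inhibition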
CIT2 TOR yeast: modulators of CIT2-GFP expression in yeast, primary screen, S. cerevisiae, GFP fusion, multiplex flow cytometry, MLPCN library | GFP response vs DMSO, % at 10 µM | actives 0.065% (n = 320,000) | S. cerevisiae CIT2-GFP strain, 3 h; 100 means same as DMSO wells;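 active = GFP response relative to DMSO above a set limit, near the screen mean plus 3 SD, cut at about 150% in these data; inconclusive = Fewer than 70 cells measured for a yeast strain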;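 note: ratio of well median GFP fluorescence to mean of DMSO wells on the plate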
AGP1 TOR yeast: modulators of AGP1-GFP expression in yeast TOR pathway, primary screen, cell-based, multiplex flow cytometry, S. cerevisiae, MLPCN library; 3 h; GFP as percent of DMSO wells; GFP response vs DMSO, % at 10 µM; actives 0.02% (n = 320,000);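 active = GFP response relative to DMSO above a set limit, near screen average plus 3 SD, cut at about 150% in these data; inconclusive = fewer than 70 cells counted for the yeast strain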;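 note: median GFP channel fluorescence of the gated AGP1 strain per well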
MEP2-GFP yeast: modulators of MEP2-GFP levels in yeast, primary screen, S. cerevisiae, multiplex flow cytometry, MLPCN library; actives 0.51% (n = 330,000); S. cerevisiae MEP2-GFP strain, 3 h; 100% = DMSO control level; GFP response vs DMSO, % at 10 µM; AID 2016, 2009;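 active = GFP response versus DMSO above a set limit, roughly screen mean plus 3 SD, cut at about 180% in these data; inconclusive = fewer than 70 cells counted for a yeast strain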;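 note: median GFP fluorescence of the barcode-gated MEP2-GFP cells per well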
Myeloid diff MLP: induction of myeloid progenitor differentiation, primary screen, cell-based, flow cytometry, MLPCN library; ER-HoxA9 myeloid progenitors, lysozyme-GFP differentiation; calls only at 10 µM; AID 624256, 2012; actives 1% (n = 360,000);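 active = normalized GFP-positive differentiation at or above the plate's own cutoff, the solvent-only control mean plus 3 SD; inconclusive = no clear call, values can overlap the other calls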;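 note: cells exposed to compound for four days before flow analysis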
Active calls of the source: *; i = inactive; ? = inconclusive; . = not tested or not shown; + = active, no number; [ ] = remark or other dose.

SMILES | LAP4 TOR yeast | RPL19A TOR yeast | CIT2 TOR yeast | AGP1 TOR yeast | MEP2-GFP yeast | Myeloid diff MLP
CCn1c(-c2csc3c2CCCC3)n[nH]c1=S | . | . | . | . | . | i
O=C(Cn1cccc1C(=O)c1ccccc1)NCCc1ccc(Cl)cc1 | 86.2 | 93.6 | 93.0 | 93.6 | 95.0 | i
Cc1cccc(NC(=O)/C=C/c2ccc(Cl)cc2)n1 | 85.8 | 100.9 | 101.8 | 96.7 | 100.8 | i
O=C1NN(c2ccccc2)C(=O)/C1=C\c1cccn1-c1ccc(Cl)c([N+](=O)[O-])c1 | 95.7 | 96.6 | 99.5 | 96.7 | 90.7 | +
COc1ccc(CNC(=O)C2CCNCC2)cc1 | 81.9 | 65.0 | ? | ? | 473.6*[may fluoresce violet] | i
Cc1cccc(C)c1NC(=O)c1sc(N)nc1-c1ccccc1 | 93.8 | 116.6 | 75.2 | 96.5 | 103.7 | i
CCn1c(SCC(=O)Nc2cc(C)on2)nnc1-c1c[nH]c2ccccc12 | 95.9 | 95.2 | 83.0 | 83.7 | 85.2 | i
O=C(Cc1cccs1)Nc1ccc(-c2nnc(-c3ccccc3)o2)cc1 | 85.9 | 85.0 | 88.0 | 85.0 | 90.3 | i
O=C(Nc1nnc([C@@H]2C[C@H](O)[C@@H](CO)O2)s1)c1cccc2ccccc12 | . | . | . | . | . | i
Cc1c(C(=O)N(C)Cc2nc3ccccc3c(=O)[nH]2)oc2ccccc12 | 102.6 | 95.8 | 91.8 | 96.4 | 105.1 | +
CCOc1ccccc1NC(=O)CSc1nccn1-c1ccccc1 | 90.5 | . | ? | ? | 263.5*[may fluoresce violet] | i
COc1ccc(-c2csc3ncnc(Sc4nnnn4C)c23)cc1 | 99.4 | 94.2 | 95.8 | 100.3 | 95.9 | +
COc1ccccc1Cc1c(-c2ccc(C#N)cc2)nc2c(Cl)cc(C(F)(F)F)cn12 | . | . | . | . | . | +
Cc1cccc(C(=O)O/N=C(\N)c2cccc([N+](=O)[O-])c2)c1 | 112.5 | 97.0 | 98.1 | 91.4 | 99.3 | i
O=c1c(/C=C(\O)c2ccccc2)nc2ccccc2n1-c1ccccc1 | 101.6 | 98.1 | 94.8 | 94.1 | 105.6 | +
CO/N=C\CC(=O)Nc1ccc(Cl)cc1Cl | 107.5 | 101.6 | 103.3 | 97.8 | 115.2 | +
N#C/C(=C\c1ccc(F)c(Br)c1)C(=O)NC1CC1 | 137.2 | 106.4 | 106.0 | 111.5 | 103.0 | i
Cc1noc(C)c1S(=O)(=O)Nc1cccc(CO)c1 | 111.3 | 91.6 | 152.1*[may fluoresce green] | 113.0 | 95.6 | i
COC(=O)c1ccc(S(=O)(=O)N2CCCC2)o1 | 98.3 | 100.0 | 101.0 | 105.5 | 101.7 | i
O=C(Cn1sc2ccccc2c1=O)NC12CC3CC(CC(C3)C1)C2 | 116.1 | 94.3 | 84.2 | 99.0 | 105.3 | i
Cc1ccccc1C(=O)NNC(=O)c1ccncc1 | 94.3 | 99.7 | 103.4 | 107.6 | 101.0 | i
O=C(CCN1C(=O)S/C(=C/c2ccccc2)C1=O)Nc1ccc(O)c(C(=O)O)c1 | 85.6 | 17.2*[may fluoresce violet] | ? | ? | 142.3 | i
Cn1nccc1C(=O)Nc1sc2c(c1C#N)CCCC2 | 99.3 | 106.2 | 101.0 | 101.1 | 104.0 | i
O=C(Nc1cccc(N=Cc2cc(Cl)cc(Br)c2O)c1)c1ccco1 | 128.0 | 94.7 | 93.4 | 90.1 | 96.3 | i
Nc1ccc2sc(N)nc2c1 | 100.1 | 94.1 | 106.2 | 97.9 | 89.3 | +
CCOC(=O)C(NC(C)=O)(Nc1ccc(S(N)(=O)=O)cc1)C(F)(F)F (stereo unspecified) | 96.9 | 107.4 | 107.7 | 104.5 | 95.7 | i
